Source: PubChem BioAssay (EPA / NIEHS)
Active and inactive are the calls of the source. The calls were made as follows: active = hit-call score of the fitted dose curve at least 0.9, where 1 is the maximum; inactive = score below 0.9.

The compounds below were run against Transcription factor Sp1 (Homo sapiens) (UniProt P08047) (assay: ATG_Sp1_CIS: Attagene CIS-FACTORIAL HepG2 Assay for human Specificity Protein 1 (Sp1) (AID 2282961)). Details: HepG2 Sp1 cis-reporter transcription, actives raise or lower the signal.
Summary of the method: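 Liver-derived HepG2 cells, cis-element reporter library, 24 h treatment; RNA isolated, cDNA amplified with reporter-specific primers, FAM-labeled fragments sized on capillary analyzer. DMSO baseline, bidirectional curve fit.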

Transcription factor Sp1 (Homo sapiens), sequence (P08047 whole entry, looked up, the tested form may be a part): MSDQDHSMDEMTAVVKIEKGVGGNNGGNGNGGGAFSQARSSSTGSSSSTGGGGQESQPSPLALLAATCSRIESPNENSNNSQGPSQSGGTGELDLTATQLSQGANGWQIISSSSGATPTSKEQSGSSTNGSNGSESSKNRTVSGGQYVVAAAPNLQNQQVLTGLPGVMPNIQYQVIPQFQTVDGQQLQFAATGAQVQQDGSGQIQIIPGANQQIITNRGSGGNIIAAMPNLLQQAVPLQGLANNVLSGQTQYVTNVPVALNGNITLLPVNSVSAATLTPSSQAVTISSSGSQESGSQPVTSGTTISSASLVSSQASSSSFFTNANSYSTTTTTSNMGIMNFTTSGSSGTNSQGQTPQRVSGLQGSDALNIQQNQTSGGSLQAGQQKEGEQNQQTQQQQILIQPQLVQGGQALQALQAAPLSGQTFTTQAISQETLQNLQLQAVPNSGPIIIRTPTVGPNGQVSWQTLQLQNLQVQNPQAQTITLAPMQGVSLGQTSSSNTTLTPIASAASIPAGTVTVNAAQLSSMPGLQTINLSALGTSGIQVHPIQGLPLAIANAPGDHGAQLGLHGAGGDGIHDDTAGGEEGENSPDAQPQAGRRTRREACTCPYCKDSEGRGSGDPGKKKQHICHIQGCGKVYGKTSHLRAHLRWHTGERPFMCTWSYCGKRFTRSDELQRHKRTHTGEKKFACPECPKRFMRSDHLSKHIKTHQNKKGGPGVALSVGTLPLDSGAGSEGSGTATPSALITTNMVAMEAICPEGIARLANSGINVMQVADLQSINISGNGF

Row | Structure (SMILES) | AC50 | outcome
1 | CCCCCCCCCCCC#N | 76.4 µM (active) | 
2 | O=C(NC(=O)c1c(F)cccc1F)Nc1ccc(Oc2ccc(C(F)(F)F)cc2Cl)cc1F |  | inactive
3 | CC1CCCC1.[C-]#[O+].[C-]#[O+].[C-]#[O+].[Mn] |  | inactive
4 | CCCCNP(N)(N)=S |  | inactive
5 | CC(=O)C=Cc1ccccc1 |  | inactive
6 | CCC(=O)c1ccc(Cl)cc1 |  | inactive
7 | Nc1ccccc1C(=O)Oc1ccc2ccccc2c1 | 56.2 µM (active) | 
8 | C=CC(=O)OC |  | inactive
9 | CC(C)CCCCCCCOC(=O)c1ccccc1C(=O)OCCCCCCCC(C)C |  | inactive
10 | N#CCNCC#N |  | inactive
11 | CN(C)N |  | inactive
12 | CN1C[C@H](C(=O)N[C@]2(C)O[C@@]3(O)[C@@H]4CCCN4C(=O)[C@H](Cc4ccccc4)N3C2=O)C=C2c3cccc4[nH]cc(c34)C[C@H]21 |  | inactive
13 | O=[N+]([O-])C=Cc1ccccc1 | 21.2 µM (active) | 
14 | Nc1ccc(Cl)c(Cl)c1 |  | inactive
15 | CCCCOP(=O)(O)OCCCC |  | inactive
16 | O=C(O)CCl |  | inactive
17 | CC(O)CN(CC(C)O)CC(C)O (configuration not stated) |  | inactive
18 | Nc1cc(Cl)cc(Cl)c1 |  | inactive
19 | O=[N+]([O-])c1ccc(Cl)cc1 |  | inactive

Row | Structure (SMILES) | AC50 | outcome
20 | Cc1ccc(C)c2ccccc12 |  | inactive
21 | C=CCO |  | inactive
22 | COC(=O)COc1ccc(Cl)cc1Cl |  | inactive
23 | [CH3][Sn]([Cl])([Cl])[Cl] |  | inactive
24 | CC(=O)c1cc2c(cc1C)C(C)(C)C(C)CC2(C)C (configuration not stated) | 27.2 µM (active) | 
25 | Nc1ccc(-c2ccc(N)c(N)c2)cc1N |  | inactive
26 | c1cc(OCC2CO2)ccc1Cc1ccc(OCC2CO2)cc1 (configuration not stated) | 37.6 µM (active) | 
27 | C=CC(=O)OCCCCOC(=O)C=C | 26 µM (active) | 
28 | c1ccc2c(c1)CCCC2 |  | inactive
29 | CCOC(=O)C1OC1(C)c1ccccc1 (configuration not stated) |  | inactive
30 | [Cl][Sb]([Cl])[Cl] |  | inactive
31 | COc1ncc(F)c2nc(S(=O)(=O)Nc3c(F)cccc3F)nn12 |  | inactive
32 | CC(C)[C@@H](C(=O)O[C@@H](C#N)c1cccc(Oc2ccccc2)c1)c1ccc(Cl)cc1 |  | inactive
33 | C[C@]12CC[C@H]3[C@@H](CC[C@@]45O[C@@H]4C(O)=C(C#N)C[C@]35C)[C@@H]1CC[C@@H]2O |  | inactive
34 | O=[N+]([O-])c1cc([N+](=O)[O-])c2ccccc2c1 |  | inactive
35 | O=C(O)C(Br)Br |  | inactive
36 | C=CC(=O)OCCO | 156 µM (active) | 
37 | CCCCCCCCCCCCCCCC[N+](C)(C)C |  | inactive
